Hits are enriched below; roughly 20% of the tested compounds scored in any of these assays.
Shiga toxin inh: blocks Shiga toxin action in Vero cells; Vero cells, Shiga toxin protein synthesis inhibition reporter; inhibition, % at 38.7 µM; actives 9.2% (n = 290,000); in the data active = inhibition mostly above about 28%, no sharp cut-off; inactive = mostly below about 43%
Pf growth 48h: P. falciparum growth inhibition at 48 hours (one generation); actives 5.9% (n = 310,000); Potency, µM (titrated, usually from 28.7 µM), usual class: inhibitors; AID 504832; P. falciparum luciferase growth in erythrocytes, 48 h
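A one-generation exposure of luciferase-tagged malaria parasites in RPMI 1640/Albumax erythrocyte culture, 37 C and 5% CO2. Inhibition is inferred from decreased luminescence after adding detection reagent.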
CHX counter: affects cycloheximide protein synthesis inhibition readout, counter-screen; cell reporter, cycloheximide protein synthesis inhibition counterscreen; max response, %; actives 12% (n = 300,000); AID 2314; in the data active = max response mostly above about 13%, no sharp cut-off; inactive = mostly below about 14%; also: read at 38.3 µM for the half of the compounds with a filed dose
HCMV antiviral: blocks human cytomegalovirus replication; HFF cells, HCMV-luciferase reporter, 72 h; hits give low values; activity change, negative = inhibition, % at 57.5 µM; AID 1259415; actives 4.5% (n = 410,000); in the data active = activity change below about -60%; inconclusive = no clear call, values can overlap the other calls; inactive = above about -39%
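Screen run at 2 compound doses on HFFs infected with reporter HCMV, MOI 1 PFU/cell. Luciferase activity from cell lysates at 72 h post infection gave inhibition relative to buffer-only and Salinomycin wells.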
Pf growth 96h: inhibits malaria parasite growth, 96 h; P. falciparum luciferase reporter growth, 96 h; Potency, µM (top dose mostly 28.7 µM), most hits filed as inhibitors; actives 6.9% (n = 320,000); AID 504834
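P. falciparum expressing integrated firefly luciferase grown in erythrocytes (2% hematocrit, 0.05% parasitemia final) with compounds for 96 hours at 37 C, 5% CO2. Growth inhibition read as loss of luminescence after adding luciferase detection reagent.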
Large screens that a line does not name were inactive. Unless noted, calls follow the shape of the dose curve; as a rule, active = well fitted inhibition curve with a large enough effect; inconclusive = small, poorly fitted or top-dose-only effect, or another doubt; inactive = no such curve, though single readings can be large or run the other way.

CCc1ccccc1Nc1ncnc2ccccc12	none
COc1ccc(OC)c(NC(=O)c2nc(SCc3ccc(F)cc3)ncc2Cl)c1	none (no result: Shiga toxin inh, Pf growth 48h, CHX counter, Pf growth 96h)
CC(=O)Nc1ccc(S(=O)(=O)NCC(=O)NCCc2ccc(S(N)(=O)=O)cc2)cc1	Pf growth 96h 0.828µM
CC1CC(C)CN(C(=O)CSc2nc(Cc3cccs3)nc3ccccc23)C1 (centres undefined)	Pf growth 48h inconclusive, Pf growth 96h inconclusive
N#Cc1c(NC(=O)CSc2nnc(-c3ccccc3)o2)sc2c1CCCC2	Shiga toxin inh 52, Pf growth 48h inconclusive, CHX counter 16
COCCOC(=O)c1c(NC(=O)CSc2cccc[n+]2[O-])sc(C(N)=O)c1C	Pf growth 96h inconclusive
CN(C)S(=O)(=O)c1cccc(C(=O)NCC2CCCCC2)c1	HCMV antiviral -78
CCOC(=O)[C@]12Cc3c(cc(OC)c(OC)c3OC)[C@H]1N(C)C(=O)c1ccccc12	none (no result: Shiga toxin inh, Pf growth 48h, CHX counter, Pf growth 96h)
N=c1ccn(Cc2cccc(Cl)c2)cc1	Pf growth 48h 2.6µM, HCMV antiviral -71, Pf growth 96h inconclusive
O=C(N/N=C/c1cc(Br)cc(Br)c1O)c1ccncc1	Pf growth 48h 9.3µM
CCOc1ccc(NC(=O)CC(NCc2ccccn2)C(=O)O)cc1 (centres undefined)	none
COc1cc2c(cc1OC)C(c1cc(Br)ccc1F)N(C(=O)CCl)CC2 (centres undefined)	Pf growth 48h 8.3µM, HCMV antiviral -93, Pf growth 96h inconclusive
Cc1nn2c(N3CCN(C(=O)c4ccco4)CC3)cc(C(C)(C)C)nc2c1-c1ccccc1	Pf growth 48h inconclusive, HCMV antiviral -64, Pf growth 96h 4.7µM
Cc1cccc(C(=O)Nc2ccc(N3CCN(S(C)(=O)=O)CC3)cc2)c1	Shiga toxin inh 73, CHX counter 22
COc1ccc2oc(=O)c(-c3nnc(NCc4ccco4)s3)cc2c1	Shiga toxin inh 62.5, CHX counter 31.1
O=C(Nc1ccc(F)cc1)c1ccc2nc[nH]c2c1	Shiga toxin inh 46, CHX counter 30
Cc1c(C(c2ccc(F)cc2)c2c(C)n(C)n(-c3ccccc3)c2=O)c(=O)n(-c2ccccc2)n1C	Pf growth 96h inconclusive
CC1CN(CC(=O)NCc2ccc(F)cc2)CC(C)O1 (centres undefined)	none
CC1(C)CC(NC(=O)CCc2nnc(CCCCc3ccccc3)o2)CCO1 (centres undefined)	Pf growth 96h 10µM
O=C(/C=C(/c1ccc(Cl)cc1)n1cncn1)c1ccccc1	Pf growth 48h inconclusive, Pf growth 96h inconclusive
Cc1nc(N)sc1-c1csc(N(C)c2ccc(O)cc2)n1	Shiga toxin inh 66, CHX counter 23
CC(C)C(=O)Nc1sc2c(c1-c1nc3ccccc3[nH]1)CCCC2	Pf growth 48h inconclusive, Pf growth 96h inconclusive
CCOC(=O)C1=C(COc2ccccc2)NC(=O)NC1c1ccc2ccccc2c1 (centres undefined)	none (no result: Shiga toxin inh, Pf growth 48h, CHX counter, Pf growth 96h)
O=C(NNC(=O)C1CCN(S(=O)(=O)c2cccc(C(F)(F)F)c2)CC1)C1CC1	none
Cc1cc(NC(=O)CS(=O)CC(=O)Nc2c(C)cccc2C)ccc1-n1cnnn1 (centres undefined)	none
COC(=O)c1cccc2nc3c(C(C)O)cccc3nc12 (centres undefined)	CHX counter 8.1, Pf growth 96h inconclusive
C=C1C(=O)[C@@]23[C@H](O)C[C@@H]4C(C)(C)CC[C@H](O)[C@@]4(C)[C@@H]2CC[C@@H]1[C@H]3O	Pf growth 48h 15µM, HCMV antiviral -97, Pf growth 96h inconclusive
COCCN(C(=O)CNC(=O)c1cccs1)C(C(=O)NC(C)(C)C)c1ccccc1 (centres undefined)	none
N#C/C(=C\c1cccc([N+](=O)[O-])c1)C(=O)Nc1cccnc1	none
CCOC(=O)N1CCN(c2c(NCc3ccc(Cl)cc3)c(=O)c2=O)CC1	HCMV antiviral -75 (no result: Pf growth 48h)
Cc1ccccc1OCC(O)CN1CCN(CC(O)COc2ccccc2C)C(C)C1 (centres undefined)	Pf growth 48h 9.28µM, Pf growth 96h inconclusive
COc1ccc(NS(=O)(=O)c2cccc(C(=O)N3CCN(Cc4cc(OC)ccc4OC)CC3)c2)cc1	Pf growth 48h inconclusive, Pf growth 96h inconclusive
CNc1ccc(C(=O)N2CCN(S(=O)(=O)c3ccc4c(c3)OCCCO4)CC2)cc1[N+](=O)[O-]	Pf growth 48h inconclusive, Pf growth 96h 11.7µM
CCOC(=O)C1(C)CCCN1C(=O)c1ccc(N(C)C)cc1 (centres undefined)	none (no result: Shiga toxin inh, Pf growth 48h, CHX counter, Pf growth 96h)
O=C1CCC(C(=O)N2CCCCO2)CN1CCc1ccccc1 (centres undefined)	Shiga toxin inh 81, CHX counter 42, Pf growth 96h inconclusive
CCOC(=O)CN1C(=O)/C(=C/c2c(F)cccc2Cl)Oc2ccccc21	Shiga toxin inh 19, CHX counter 19 (no result: Pf growth 48h)
CC1CCN(C(=O)CCNS(=O)(=O)c2ccccc2)CC1	Shiga toxin inh 56, CHX counter 22, Pf growth 96h inconclusive
O=C1c2ccccc2NC(c2cccc(O)c2)N1O (centres undefined)	CHX counter 16
O=C(NC(=S)Nc1ncc(Br)cc1Br)c1ccccc1	Shiga toxin inh 94, CHX counter 35, HCMV antiviral inconclusive
Cc1ccc(CNC(=S)N2CCOCC2)cc1	none
Cc1c(NC(=O)C(Sc2ccccc2)c2ccccc2)cccc1[N+](=O)[O-] (centres undefined)	Pf growth 48h inconclusive
Cc1ccc(C2/C(=C(\O)c3ccc4c(c3)OCCO4)C(=O)C(=O)N2CCCN(C)C)o1 (centres undefined)	CHX counter 19 (no result: HCMV antiviral)
Cc1ccc([N+](=O)[O-])cc1NC(=S)NC(=O)CC(C)(C)C	none
Cc1ccc2c(COC(=O)c3n[nH]c4ccccc34)cc(=O)oc2c1	Shiga toxin inh 78, CHX counter 32
COCCN1CCN(C(=O)C2CCC(=O)N(CCc3ccc(Cl)cc3)C2)CC1 (centres undefined)	none
COc1cc(/C=N\NC(=O)C2CC3C=CC2C3)ccc1O (centres undefined)	none
CCCNC(=S)Nc1ccc(Cl)cc1Cl	Shiga toxin inh 41, HCMV antiviral inconclusive
Cc1nc2[nH]c(=S)[nH]c2c(=O)[nH]1	HCMV antiviral -64.0 (no result: Shiga toxin inh, Pf growth 48h, CHX counter, Pf growth 96h)
CCOc1ccc(OCC)c(NC(=O)C(NS(=O)(=O)c2cccs2)c2ccccc2)c1 (centres undefined)	none (no result: Shiga toxin inh, Pf growth 48h, CHX counter, Pf growth 96h)
CCc1ccc(OCC(=O)N2c3ccccc3CCc3ccccc32)cc1	Pf growth 48h 9.28µM
CN(C)S(=O)(=O)c1ccc2c(c1)N(CC(=O)NCc1ccc(F)cc1)C(=O)CS2	none (no result: Shiga toxin inh, Pf growth 48h, CHX counter, Pf growth 96h)
Clc1ccc(-c2cc(CN3CCCCC3)no2)cc1Cl	Shiga toxin inh 62.0, CHX counter 34.0, HCMV antiviral inconclusive
Cn1nnnc1SCc1csc(Nc2ccccc2)n1	Shiga toxin inh 123.1, CHX counter 27.8
COc1cccc(-c2csc(N3CCN(C(=S)Nc4ccccc4C)CC3)n2)c1	Shiga toxin inh 49.2, CHX counter 17.9
COc1ccc(CCN=C(N)NS(=O)(=O)c2ccccc2)cc1OC	none
COc1ccc(CNC(=O)COc2ccc([N+](=O)[O-])cc2)cc1	none
Cc1cc(NS(=O)(=O)c2ccc(NC(=O)C(F)(F)F)cc2)nc(C)n1	none
CC1CN(S(=O)(=O)c2cccc(C(=O)NCc3ccco3)c2)CC(C)O1 (centres undefined)	Pf growth 96h inconclusive (no result: Shiga toxin inh, CHX counter)
COc1cccc(NC(=O)C(C)Sc2nnc(C3CC3)n2C2CC2)c1 (centres undefined)	Pf growth 48h inconclusive (no result: Shiga toxin inh, CHX counter)
S=C(Nc1ccc(Cc2ccncc2)cc1)Nc1cccc(Cl)c1	Pf growth 96h 13µM
O=C(NCc1ccccc1)c1c(Cl)nc(Cl)c(Cl)c1Cl	HCMV antiviral -83.5
NC(=O)CC(NC(=O)Cc1ccc(Br)cc1)c1ccc(N2CCN(c3ccccn3)CC2)c([N+](=O)[O-])c1 (centres undefined)	Pf growth 96h inconclusive
